{"source": "paper PMC10726135", "about": "“HNF4α isoforms regulate the circadian balance between carbohydrate and lipid metabolism in the liver”", "note": "Over roughly 18,000 sequences, “log2 normalized intensity” has its median near 0.36; the highest 2% begin near 7.3. This excerpt belongs to a sample that is enriched for the highest values."}
{"molecular_target": "T1, HNF4alpha8 (COS-7 nuclear extract) (Homo sapiens, UniProt P41235-5 1-452)", "T1 sequence": "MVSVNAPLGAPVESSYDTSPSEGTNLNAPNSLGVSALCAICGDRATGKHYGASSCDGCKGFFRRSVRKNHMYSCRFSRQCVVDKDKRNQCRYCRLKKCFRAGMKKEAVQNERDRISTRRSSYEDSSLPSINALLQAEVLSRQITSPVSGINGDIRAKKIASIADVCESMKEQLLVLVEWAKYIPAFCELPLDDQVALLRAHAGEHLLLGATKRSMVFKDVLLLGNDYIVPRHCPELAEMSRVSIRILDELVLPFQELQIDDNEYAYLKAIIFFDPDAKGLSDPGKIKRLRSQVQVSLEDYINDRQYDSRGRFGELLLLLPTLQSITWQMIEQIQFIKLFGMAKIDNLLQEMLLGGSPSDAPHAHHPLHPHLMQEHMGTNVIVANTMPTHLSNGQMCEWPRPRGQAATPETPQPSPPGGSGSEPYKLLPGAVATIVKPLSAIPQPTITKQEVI", "test": "protein-binding microarray; COS-7 nuclear extract on double-stranded Agilent 4x180k PBM; binding buffer, salt, pH and temperature not given in the material; high values mean tight binding", "conditions": "chain copies: 2; label: 3' end of strand 1 on the slide; dsDNA, one strand shown", "procedure,_shortened": "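Nuclear extracts of COS-7 cells transiently transfected with a human HNF4α isoform were applied to a custom Agilent SurePrint G3 4x180k array bearing ~44,000 double-stranded ~60-nt test sequences, each in quadruplicate. The bound protein was imaged on an Agilent G2565CA scanner at 2-µm resolution. Binding signal is the normalized, background-corrected gProcessedSignal from Agilent software.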", "units": {"binding signal": "log2 normalized intensity"}}
{"sequence": "TCAGGTGTTGCTCTCTTGCCATTCGTGGATGCCTAGGGAGATTAGAGTATCGGTCGA", "binding signal": 0.994}
{"sequence": "GGGGCCCCATCGACCTTTGCTCCCGACTCTGCCTAGGGAGATTAGAGTATCGGTCGA", "binding signal": 8.88}
{"sequence": "GAGGTTCCTGGAACTCTGACCTTTGCCCCCGCCTAGGGAGATTAGAGTATCGGTCGA", "binding signal": 10.3}
{"sequence": "GGCAGATATGAAAGAGCCATGGACTGCTGAGCCTAGGGAGATTAGAGTATCGGTCGA", "binding signal": -0.289}
{"sequence": "TTTGACATCACCTAACTTGTGGCTGGGTGAGCCTAGGGAGATTAGAGTATCGGTCGA", "binding signal": 1.15}
{"sequence": "AATACGACCTTTGGACAGGGTGACGTCATTGCCTAGGGAGATTAGAGTATCGGTCGA", "binding signal": 6.84}
{"sequence": "AGACCTTTGACATCACCTAACTTGTGGCTGGCCTAGGGAGATTAGAGTATCGGTCGA", "binding signal": 1.49}
{"sequence": "CCTTTTATTTTCTTATCTGCCTAGGCATTTGCCTAGGGAGATTAGAGTATCGGTCGA", "binding signal": 1.58}
{"sequence": "TGCAGTTTCCCTATTCTCAGTGATATAAAAGCCTAGGGAGATTAGAGTATCGGTCGA", "binding signal": 0.942}
{"sequence": "GTGACCTTTGCTCCAGTTCCCAATAAGTTGGCCTAGGGAGATTAGAGTATCGGTCGA", "binding signal": 5.13}
{"sequence": "AACTGACACTTGTTTGAATTGTGATAATAAGCCTAGGGAGATTAGAGTATCGGTCGA", "binding signal": 1.04}
{"sequence": "TTTCATTCCACTGACTTGCAACCTTTGCCCGCCTAGGGAGATTAGAGTATCGGTCGA", "binding signal": 7.51}
{"sequence": "TCTTATGTCCCTCCTGACCTTTGGACTTGAGCCTAGGGAGATTAGAGTATCGGTCGA", "binding signal": 10.6}
{"sequence": "GGTCTCCTTGCCCCACCCCCCACCCCAGAAGCCTAGGGAGATTAGAGTATCGGTCGA", "binding signal": 6.87}
{"sequence": "TTAATACTTTGGAACTCAGTTAATGTACAGGCCTAGGGAGATTAGAGTATCGGTCGA", "binding signal": 1.59}
{"sequence": "CGCTCTGAGTGACCTTTCACCCGCGCCCAGGCCTAGGGAGATTAGAGTATCGGTCGA", "binding signal": 6.45}
{"sequence": "CTTTATCCTACAAGGGAGATAAACTTTATCGCCTAGGGAGATTAGAGTATCGGTCGA", "binding signal": 0.672}
{"sequence": "TGATAAGATTTATCTCTCCAAGGTACTGTGGCCTAGGGAGATTAGAGTATCGGTCGA", "binding signal": 0.189}
{"sequence": "AGAACCTGCCCATGACCTTTGGACTGTGACGCCTAGGGAGATTAGAGTATCGGTCGA", "binding signal": 10.2}
{"sequence": "TTTCTTAATTGCCCTTTGCCCTTTGCCCAAGCCTAGGGAGATTAGAGTATCGGTCGA", "binding signal": 8.84}
{"sequence": "CTTGGCACTTAGCACAAGTGACTATTCTGGGCCTAGGGAGATTAGAGTATCGGTCGA", "binding signal": 0.0244}
{"sequence": "TGATGACTTTTGACCCCAGGGGAAACTCCAGCCTAGGGAGATTAGAGTATCGGTCGA", "binding signal": 5.06}
{"sequence": "GACCTTGTTTTCAATGACTACCTGTTACCCGCCTAGGGAGATTAGAGTATCGGTCGA", "binding signal": 1.81}
{"sequence": "GGCTGCAGAGGTTTCGCAAGGACGTGACCTGCCTAGGGAGATTAGAGTATCGGTCGA", "binding signal": 3.33}
{"sequence": "AATACTCTGAGTAAACACAGACTTTGGAATGCCTAGGGAGATTAGAGTATCGGTCGA", "binding signal": 4.55}
{"sequence": "GGCAGTCGTGATAGTGACCACCTGGTGGACGCCTAGGGAGATTAGAGTATCGGTCGA", "binding signal": 1.42}
{"sequence": "GCGCATCGGGCGCCAGCGCCCCCGTGTGGCGCCTAGGGAGATTAGAGTATCGGTCGA", "binding signal": 1.2}
{"sequence": "ATGCCAGATGACCTTTGCCCTTGACTTTTTGCCTAGGGAGATTAGAGTATCGGTCGA", "binding signal": 9.28}
{"sequence": "GTGTTTGTCCTTTGTTGCAATGCTGGAACAGCCTAGGGAGATTAGAGTATCGGTCGA", "binding signal": 1.28}
{"sequence": "CCTACCAGTATGCAATGTTAGTCTGGGAAAGCCTAGGGAGATTAGAGTATCGGTCGA", "binding signal": -0.0207}
{"sequence": "GTACTTTGTACATGGGAATAGACATTCCAGGCCTAGGGAGATTAGAGTATCGGTCGA", "binding signal": 1.99}
{"sequence": "TAGCTTTAGCCGGACTTTGTCCTTTGATTTGCCTAGGGAGATTAGAGTATCGGTCGA", "binding signal": 7.5}
{"sequence": "CTGATGCCCTTTGGATTTAGGCAGTTTTTGGCCTAGGGAGATTAGAGTATCGGTCGA", "binding signal": 2.92}
{"sequence": "CAGTTTGACCTTTGCATTCTTACCCAAGCCGCCTAGGGAGATTAGAGTATCGGTCGA", "binding signal": 5.1}
{"sequence": "GCTAAGAGACAGCTCCACAGCTGGACTTTGGCCTAGGGAGATTAGAGTATCGGTCGA", "binding signal": 5.9}
{"sequence": "CACAGTGTAGAAGGCAAGGGTCAAGATGTCGCCTAGGGAGATTAGAGTATCGGTCGA", "binding signal": 2.31}
{"sequence": "TGTGGGTAATTAATCTGATCGCCCTCCCCCGCCTAGGGAGATTAGAGTATCGGTCGA", "binding signal": 5.29}
{"sequence": "TCCTGGAACTCTGACCTTTGCCCCCAGCCTGCCTAGGGAGATTAGAGTATCGGTCGA", "binding signal": 10.1}
{"sequence": "TGCAGCAAAACTTTAGGACTTTGAACCTTGGCCTAGGGAGATTAGAGTATCGGTCGA", "binding signal": 9.2}
{"sequence": "GCCACCCTCCTCTCTGGGTCAAAGGTCATCGCCTAGGGAGATTAGAGTATCGGTCGA", "binding signal": 10.2}
{"sequence": "AAAGCTGGCTGGCGGCTAGTGTACAGGTGAGCCTAGGGAGATTAGAGTATCGGTCGA", "binding signal": 0.565}
{"sequence": "AGCTGACGCCCCACCCCCTCCACCCCTGCCGCCTAGGGAGATTAGAGTATCGGTCGA", "binding signal": 6.68}
{"sequence": "AAACAGAGGCTGAAATGGTTACAAAGGTCAGCCTAGGGAGATTAGAGTATCGGTCGA", "binding signal": 5.42}
{"sequence": "GAGGACTTTGGCCTTTTGTGAGATATGGACGCCTAGGGAGATTAGAGTATCGGTCGA", "binding signal": 4.16}
{"sequence": "CTGATTTAGCTATTTGACCTTCGGCCTCAAGCCTAGGGAGATTAGAGTATCGGTCGA", "binding signal": 8.73}
{"sequence": "GAGGCTCAGACCTGACCTTTGGATTCCCAGGCCTAGGGAGATTAGAGTATCGGTCGA", "binding signal": 7.11}
{"sequence": "CTTTTCTGCTTTTGGAATTTGACCTCATTTGCCTAGGGAGATTAGAGTATCGGTCGA", "binding signal": 7.55}
{"sequence": "CTTGACTTTGGACTTTCAAAAGTTAAGGTCGCCTAGGGAGATTAGAGTATCGGTCGA", "binding signal": 3.98}
